# In PubChem BioAssay AID1053133 (Broad Institute, 2014):
# Values joined by “and” are separate entries in the source; they are usually repeats but may differ in a detail not shown here. Equal entries are not always repeated. Hit rate of the full screen: of about 89,000 compounds, about 10 (0.01%) were called active. Roughly 10% stayed inconclusive and do not appear here. Cut-off read from the data, not from the text of the source: active = activity change below about -37% (passing the limit was not always enough); inconclusive = no clear call, values can overlap the other calls; tested in A549 cells. Only a sample is shown.
# Assay: Vaccinia orthopox stage-specific inhibition, primary screen, cell-based, single point (AID 1053133)
# Details: Vaccinia-infected cells, mCherry/Venus stage reporter fluorescence, stronger effect = lower value, concentration not given here; activity change (Venus): measured here: Venus reporter, other viral stage
Compound,activity change (Venus),activity change (mCherry)
CO[C@H]1CN(C)C(=O)c2ccc(NC(=O)C3CCOCC3)cc2OC[C@H](C)NC[C@H]1C,1.25%,-0.453% (inactive)
CN1c2ccc(C#Cc3cccnc3)cc2[C@H]2[C@H](CCN2S(=O)(=O)c2ccccc2)[C@@H]1CO,-9.21%,-5.16% (inactive)
C[C@H](O)C#Cc1cnc2c(c1)C(=O)N([C@@H](C)CO)C[C@@H](C)[C@@H](CN(C)C(=O)Cc1ccccn1)O2,10.7%,17.6% (inactive)
O=C(C[C@H]1CC[C@H](NC(=O)CCN2CCCCC2)[C@@H](CO)O1)Nc1ccccc1,15.9%,7.83% (inactive)
O=C(NCC[C@H]1CC[C@@H](NS(=O)(=O)c2cccc(Cl)c2)[C@@H](CO)O1)c1cnccn1,-5.45%,-13.7% (inactive)
C[C@H](CO)N1C[C@H](C)[C@@H](CN(C)Cc2ccc(Oc3ccccc3)cc2)Oc2cc(-c3ccncc3)ccc2S1(=O)=O,1.19%,4.26% (inactive)
CO[C@@H]1CC[C@H]2CCN(C)C(=O)C[C@@H](c3ccccc3)CN(C)C(=O)c3cc(C#N)ccc3OC[C@@H]1O2,-9.45%,-7.23% (inactive)
O=C(C[C@@H]1CC[C@H]2[C@@H](COC[C@H](O)CN2C(=O)Nc2ccccc2)O1)NCc1ccccc1F,9.72%,7.54% (inactive)
COc1cccc(S(=O)(=O)N2C[C@@H]3N[C@H](C2)C3c2ccc(-c3cccc(C(=O)N(C)C)c3)cc2)c1 (some centres undefined),-11.2%,-13.4% (inactive)
CCCC(=O)N1CC2(CCN(C(=O)C3CC3)CC2)c2c(n(C)c3cc(OC)ccc23)[C@H]1CO,-6.7%,-2.69% (inactive)
COCC(=O)Nc1ccc2c(c1)OC[C@@H](C)N(Cc1ccccn1)C[C@H](C)[C@@H](OC)CN(C)C2=O,15.4%,16.4% (inactive)
C/C=C/c1ccc(C2[C@H]3CNC[C@@H]2N3C(=O)Nc2ccc(F)cc2)cc1 (some centres undefined),2.48% and -0.546%,0.263% (inactive) and -2.6% (inactive)
COc1ccc2c3c([nH]c2c1)[C@H](CO)N(C(=O)CN1CCOCC1)CC31CN(C(C)=O)C1,24.1%,42.6% (inactive)
C[C@@H]1CCCCO[C@@H](CN(C)C(=O)Cc2ccccc2)[C@H](C)CN([C@H](C)CO)C(=O)c2cc(NC(=O)Cc3ccccc3)ccc2O1,-23.2%,-29.2% (inactive)
CN(C)C(=O)c1ccc(-c2ccc([C@H]3[C@H](CO)N4C(=O)CN(C(=O)C5CCCC5)C[C@@H]34)cc2)cc1,3.62%,4.76% (inactive)
CO[C@H]1CC[C@H]2CCN(C)C(=O)C[C@@H](c3ccccc3)CN(C)C(=O)c3cccc(C#N)c3OC[C@@H]1O2,36.7%,37.9% (inactive)
COc1ccccc1CNC(=O)C[C@H]1CC[C@@H](NC(=O)CN(C)C)[C@@H](CO)O1,17.1%,6.13% (inactive)
COCC#Cc1ccc([C@H]2[C@@H](CO)N3C(=O)CN(C(=O)C4CCCC4)C[C@@H]23)cc1,10.7%,14.5% (inactive)
CO[C@@H]1CN(C)C(=O)c2cc(NS(=O)(=O)Cc3ccccc3)ccc2OC[C@H](C)NC[C@H]1C,3.49%,-2.28% (inactive)
COc1ccc(NC(=O)N(C)C[C@H]2OCCCC[C@@H](C)Oc3ccc(NS(=O)(=O)c4ccc(F)cc4)cc3C(=O)N([C@H](C)CO)C[C@H]2C)cc1,-16.7%,-18% (inactive)
O=C(C[C@@H]1CC[C@@H]2[C@H](COC[C@@H](O)CN2S(=O)(=O)c2cccc(Cl)c2)O1)N1CCOCC1,10.1%,21.4% (inactive)
O=C(C[C@@H]1CC[C@@H]2[C@H](COC[C@@H](O)CN2Cc2ccc(Cl)cc2)O1)NCc1ccccc1Cl,-11.5%,-7.35% (inactive)
O=C(C[C@@H]1CC[C@@H]2[C@H](COC[C@H](O)CN2S(=O)(=O)c2ccccc2)O1)N[C@H]1CCN(Cc2ccccc2)C1,-6.28%,-10.6% (inactive)
COc1cccc(NC(=O)Nc2ccc3c(c2)C(=O)N(C)C[C@H](OC)[C@@H](C)CN[C@@H](C)CO3)c1,13.8%,1.34% (inactive)
CCC(=O)Nc1ccc2c(c1)OC[C@@H](C)N(Cc1ccccc1OC)C[C@H](C)[C@H](OC)CN(C)C2=O,-6.3%,-3.87% (inactive)
COc1ccccc1-c1ccc([C@H]2[C@@H](CO)N(CC3CC3)C23CN(S(C)(=O)=O)C3)cc1,0.302%,-10.8% (inactive)
O=C(Nc1ccccc1F)N1CC(=O)N2[C@H](CO)[C@H](c3ccc(C#CC4CC4)cc3)[C@@H]2C1,-0.75%,-2.67% (inactive)
